Screening results as filed in PubChem.
SRC3 inh – inhibits human SRC3 coactivator. HEK293 GAL4-SRC3 luciferase reporter, luminescence. inhibition, % at 3.6 µM. 0.17% of 360,000 active. AID 588352;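 active = inhibition above a per-campaign cutoff, the mean of all compounds plus 3 SD, cut at about 60% in these data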;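 note: 0% = DMSO-treated cells and 100% = gossypol-treated cells at 36 µM; higher means less SRC3-driven luciferase light from the GAL4 reporter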
SRC1 inh – inhibitors of human steroid receptor coactivator 1 (SRC1) | Q15788 | HEK293 GAL4-SRC1 luciferase reporter, luminescence | inhibition, % at 3.6 µM | 0.12% of 360,000 active | AID 588354;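 active = inhibition above the campaign mean plus 3 SD, with each screening campaign given its own cutoff, cut at about 60% in these data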;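 note: 0% = DMSO treated cells and 100% = gossypol at 36 µM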
LRH-1 inv ag – suppresses constitutive activity of human LRH-1 | O00482 | HEK293T StAR-luciferase reporter, LRH-1 transfected, 24 h | 0.13% of 360,000 active | inhibition, % at 3.6 µM;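 active = inhibition above the mean inhibition of all tested compounds plus 3 SD, cut at about 73% in these data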;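 note: 0% = DMSO wells and 100% = reporter-only cells lacking LRH-1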
NR2F2 inh – NR2F2 (human) inhibition, primary screen; AID 686940; 0.7% of 370,000 active; P24468; inhibition, % at 8.6 µM; HEK293T NGFI-A luciferase reporter, luminescence;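 active = inhibition above a per-plate cutoff, mean inhibition of test wells between control levels plus 3 SD, cut at about 38% in these data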;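 note: cells cotransfected with COUP-TFII expression vector driving the NGFI-A reporter; 0% = median of COUP-TF2 test wells and 100% = reporter-only cells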
Gli-Sufu antag – blocks Gli-Sufu signaling in a luciferase reporter; inhibition, % at 5 µM; AID 588413; Sufu-KO-LIGHT fibroblasts, Gli luciferase reporter luminescence; 0.74% of 340,000 active;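 active = inhibition above about 55%, limit read from the data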;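 note: 0% = DMSO-treated cells and 100% = wells with medium but no cells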
SRC2 inh – inhibits human steroid receptor coactivator 2; Q15596; HEK293 GAL4-SRC2 luciferase reporter, luminescence; inhibition, % at 9 µM; 0.17% of 370,000 active;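 active = inhibition above the mean inhibition of all tested compounds plus 3 SD, set per campaign, cut at about 52% in these data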;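 note: 0% = DMSO treated cells and 100% = cells given Gossypol at 36 µM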
VP16 Luc counter – VP16 inhibition counter-screen for COUP-TFII | shares compounds with NR2F2 inh | 25% of 2,500 active | AID 687007 | inhibition, % at 8.5 µM | HEK293 Gal4-VP16 luciferase reporter, luminescence; in the data active = inhibition above about 13%
NR2F2 inh conf – COUP-TFII (NR2F2) inhibition, confirmation assay. 45% of 2,500 active. inhibition, % at 8.5 µM. HEK293 NGFI-A luciferase reporter, luminescence. shares compounds with NR2F2 inh;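 active = mean inhibition over three repeats above a set limit taken from the earlier primary screen, cut at about 38% in these data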;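 note: 100% = cells given the luciferase reporter alone without the COUP-TF2 vector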
* = called active by the depositor; . = no result given. The list is not random: actives were taken first. Their share in the collection is about 1.3%.

SMILES	SRC3 inh	SRC1 inh	LRH-1 inv ag	NR2F2 inh	Gli-Sufu antag	SRC2 inh	VP16 Luc counter	NR2F2 inh conf
O=C(CCN1C(=O)c2ccccc2S1(=O)=O)Nc1ccc2c(c1)OCCO2	17.1	5.1	-12.1	12.1	-2.0	-23.1	.	.
O=C(NC1CCCc2c1cnn2-c1ccc(F)cc1F)c1ccccn1 (stereo not drawn)	-8.0	-6.9	-5.7	9.0	3.8	-11.6	.	.
CC(C)C(NC(=O)Cc1ccccc1)C(=O)N1CCN(c2cccc(Cl)c2)CC1 (stereo not drawn)	15.6	-4.8	-21.1	64.9*	10.3	27.2	0.8	13.0
CN1Cc2sc(NC(=S)NC(=O)c3ccccc3)c(C#N)c2CC1(C)C	.	.	.	40.0*	60.1*	42.6	6.8	69.4*
Cc1ccc(CSc2nnc(-c3cccs3)o2)cc1C	.	.	.	-31.7	.	-15.9	.	.
CC(C)(C)c1ccc(-c2noc(CCC(=O)Nc3cccnc3)n2)cc1	41.1	20.6	36.9	77.8*	70.6*	79.7*	58.6*	76.6*
OC[C@@H]1CN(Cc2ccc(-c3ccccc3)cc2)C[C@H](n2cnc3c(NCc4ccncc4)ncnc32)O1	8.2	24.6	3.0	59.0*	.	25.9	-3.6	39.0*
CCOc1ccc(-c2cc(CCCC(=O)Nc3cc(OC)ccc3OC)no2)cc1	14.5	4.3	16.8	67.3*	13.0	73.4*	38.4*	31.9
O=C(CSc1nnc(-c2ccncc2)n1-c1ccc(Cl)cc1)c1ccc(Cl)c(Cl)c1	.	.	.	-0.6	.	11.2	.	.
O=C1/C(=C/c2ccc(Cl)cc2)SC(=S)N1CCC(=O)N1CCCCC1CCO (stereo not drawn)	1.2	16.8	4.3	-1.6	5.9	11.3	.	.
CCCC1CCC2(CCCN2CCOC(=S)Nc2ccccc2OC)CC1 (stereo not drawn)	.	.	.	50.6*	.	.	1.6	8.1
Cc1ccccc1NC(=O)COC(=O)C1=COCCO1	-32.6	2.7	17.6	-6.0	-11.5	-13.0	.	.
COC(=O)[C@]12C[C@H](CC(=O)NCc3cccc4ccccc34)C(=O)N(CCc3ccc(OC)c(OC)c3)C1=C[C@H](C(C)(C)C)O[C@@H]2C	.	.	.	16.9	.	-7.7	.	.
Cc1ccc(NC(=O)c2ccccc2NS(=O)(=O)c2ccc(F)cc2)cc1S(=O)(=O)N1CCCCC1	39.0	5.6	19.0	37.6*	42.5	35.4	-9.2	13.2
O=C1CCCC[C@@H](O)[C@H](O)C[C@H](c2ccccc2)O1	.	.	-30.3	4.9	.	2.9	.	.
Nc1ccc(OC(=O)Nc2ccc(O)cc2)cc1	15.1	-4.2	9.6	44.2*	15.7	77.4*	36.0*	24.2
Cc1nc(CCNC(=O)CC2C(=O)NCCN2Cc2ccccc2)nc2c1CCC2 (stereo not drawn)	-10.9	10.2	22.0	0.3	-10.4	-16.8	.	.
Cc1ccc(-c2cc(C(=O)NN=Cc3cccc4ccccc34)[nH]n2)cc1C	.	.	.	-12.7	.	-0.8	.	.
O=C(COC(=O)CCc1c[nH]c2ccccc12)Nc1ccccc1	7.2	-6.3	-2.9	63.1*	-4.2	-8.4	2.0	4.3
COc1ccc(CCNC(=O)C2CCN(S(=O)(=O)N3CCCCCC3)CC2)cc1OC	-2.7	4.9	-1.4	0.8	1.2	-2.6	.	.
O=C(NCc1cccnc1)c1c[nH]c2cc3c(cc2c1=O)OCCO3	-4.2	-13.3	-15.0	39.4*	7.5	-44.0	-117.0	30.4
CCOC(=O)[C@@]12CCCC3=C1N(CCC3)C(=O)[C@H]2CC(=O)NCc1cccs1	.	.	.	15.4	.	8.3	.	.
O=C(/C=C/c1ccc(Cl)cc1)Nc1ccc(CN2CCOCC2)cc1	13.5	-14.4	11.5	57.4*	20.0	-48.8	-2.7	32.4
COc1ccc2cc3cc(C(=O)N4CCCCCC4)oc3nc2c1	-85.5	-115.0	-118.3	.	-18.4	.	.	.
COc1cc(NC(=O)NC2CCCCN(Cc3cccc(Cl)c3)C2=O)cc(OC)c1 (stereo not drawn)	.	.	.	-2.5	.	-24.5	.	.
SMILES	SRC3 inh	SRC1 inh	LRH-1 inv ag	NR2F2 inh	Gli-Sufu antag	SRC2 inh	VP16 Luc counter	NR2F2 inh conf
CCCC(=O)NC(c1ccc(N(C)C)cc1)c1c(O)ccc2ccccc12 (stereo not drawn)	5.1	2.2	7.5	3.8	-3.5	22.8	.	.
COC(=O)[C@H]1C[C@@]2(N3CCCC3)c3ccccc3N(C(=O)OC(C)(C)C)[C@H]2N1C(=O)OC(C)(C)C	.	.	.	0.5	.	-22.9	.	.
O=C(CCNC(=O)C1CCN(S(=O)(=O)c2ccc(F)cc2)CC1)NCc1ccc(F)cc1	13.1	-0.2	-3.0	9.1	-21.1	-11.4	.	.
COC(=O)[C@]12C[C@H](CC(=O)NCc3ccc(OC)c(OC)c3)C(=O)N(Cc3ccco3)C1=C[C@H](COCc1ccccc1)O[C@@H]2C	.	.	.	2.8	.	4.4	.	.
O=C(NCCCc1ccccc1)OC1CC2CC1[C@H]1CCCCN1C2 (stereo partly drawn)	.	.	.	8.6	.	-8.1	.	.
Cc1ccc(C)c(NC(=O)c2cc(-c3ccc(Cl)cc3)nc3ccccc23)c1	.	.	.	-15.6	.	-1.7	.	.
Cc1ccc(Cl)cc1N1CCN(C(=O)CCS(=O)(=O)c2ccc3c(c2)NC(=O)CO3)CC1	14.3	10.3	3.8	53.9*	23.7	42.2	-3.0	24.4
CC(C)C[C@H]1COc2cccc(F)c2S(=O)(=O)N1Cc1cn(Cc2ccco2)nn1	.	.	.	-13.9	.	8.0	.	.
CCOc1ccc(CCNC(=O)c2cc3sccc3n2Cc2cccc(C)c2)cc1OCC	.	.	.	21.0	.	.	.	.
S=C1NC2=C(CCCC2=C2SCCS2)C(c2ccccc2)N1 (stereo not drawn)	11.8	-7.6	11.1	37.5*	-7.8	8.9	-7.7	-4.9
O=[N+]([O-])c1ccc(Cl)c(C2Nc3cccc4cccc(c34)N2)c1	17.2	-26.2	15.4	41.3*	10.6	32.0	1.2	0.2
C=CCN1[C@H](CC(C)C)COc2cc(F)ccc2S1(=O)=O	.	.	.	-8.2	.	23.7	.	.
Cc1ccc(CN2CCCCC(NC(=O)c3ccc(COc4ccccc4)cc3)C2=O)cc1 (stereo not drawn)	.	.	.	50.8*	.	18.1	-10.0	22.7
CC[n+]1c(/C=C2\Sc3ccccc3N2C)ccc2cccc(C)c21	55.1	29.4	83.6*	79.5*	86.9*	-55.8	13.5*	78.1*
COc1cc(C=NN=c2sc3ccccc3n2C)ccc1OCCO	.	.	.	-36.5	.	-58.0	.	.
COc1cc(C2CC(=O)c3c([nH]c(C(=O)OCCOC(C)C)c3C)C2)cc(OC)c1OC (stereo not drawn)	28.1	21.3	42.1	75.6*	35.6	23.2	0.1	34.6
C=C1CC2(OC1=O)c1ccccc1CCc1ccccc12	19.9	-60.7	24.7	39.5*	1.5	46.3	16.9*	28.8
COc1cc(/C=C/C(=O)Nc2ccc(OC)c(S(=O)(=O)N3CCOCC3)c2)ccc1OC(F)F	29.2	12.8	17.3	37.6*	20.9	35.0	13.3*	31.2
COc1ccc(C[C@H](N)C(=O)N[C@H]2[C@@H](O)[C@H](n3cnc4c(N(C)C)ncnc43)O[C@@H]2CO)cc1	95.0*	94.3*	102.0*	98.8*	89.8*	86.3*	47.9*	97.4*
NC(=O)c1cccc(-c2noc(-c3ccccc3F)n2)c1	14.8	-4.3	12.2	57.5*	-238.5	13.0	21.9*	34.2
